Measured values reported in PubChem BioAssay (NCATS).
Inconclusive results are not listed. Calls of active or inactive are those of the source. Calls come from the whole dose curve; as a rule, active = well fitted inhibition curve with a large enough effect; inconclusive = small, poorly fitted or top-dose-only effect; inactive = flat fitted curve, though single readings scatter.

molecular target: Voltage-gated inwardly rectifying potassium channel KCNH2 (Homo sapiens) (UniProt Q12809); experiment: qHTS Assay for Small Molecule Inhibitors of the Human hERG Channel Activity (AID 588834); conditions: U2OS BacMam hERG, FluxOR thallium flux fluorescence; series mostly up to 46.1 µM; activity change, negative = inhibition: at the top concentration;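 note: lower thallium flux fluorescence means stronger hERG block; nearly all actives have a fitted effect of over 50% in size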; for activity change, negative = inhibition: top concentration of the series differs between compounds
Sequence (Q12809 whole entry, looked up): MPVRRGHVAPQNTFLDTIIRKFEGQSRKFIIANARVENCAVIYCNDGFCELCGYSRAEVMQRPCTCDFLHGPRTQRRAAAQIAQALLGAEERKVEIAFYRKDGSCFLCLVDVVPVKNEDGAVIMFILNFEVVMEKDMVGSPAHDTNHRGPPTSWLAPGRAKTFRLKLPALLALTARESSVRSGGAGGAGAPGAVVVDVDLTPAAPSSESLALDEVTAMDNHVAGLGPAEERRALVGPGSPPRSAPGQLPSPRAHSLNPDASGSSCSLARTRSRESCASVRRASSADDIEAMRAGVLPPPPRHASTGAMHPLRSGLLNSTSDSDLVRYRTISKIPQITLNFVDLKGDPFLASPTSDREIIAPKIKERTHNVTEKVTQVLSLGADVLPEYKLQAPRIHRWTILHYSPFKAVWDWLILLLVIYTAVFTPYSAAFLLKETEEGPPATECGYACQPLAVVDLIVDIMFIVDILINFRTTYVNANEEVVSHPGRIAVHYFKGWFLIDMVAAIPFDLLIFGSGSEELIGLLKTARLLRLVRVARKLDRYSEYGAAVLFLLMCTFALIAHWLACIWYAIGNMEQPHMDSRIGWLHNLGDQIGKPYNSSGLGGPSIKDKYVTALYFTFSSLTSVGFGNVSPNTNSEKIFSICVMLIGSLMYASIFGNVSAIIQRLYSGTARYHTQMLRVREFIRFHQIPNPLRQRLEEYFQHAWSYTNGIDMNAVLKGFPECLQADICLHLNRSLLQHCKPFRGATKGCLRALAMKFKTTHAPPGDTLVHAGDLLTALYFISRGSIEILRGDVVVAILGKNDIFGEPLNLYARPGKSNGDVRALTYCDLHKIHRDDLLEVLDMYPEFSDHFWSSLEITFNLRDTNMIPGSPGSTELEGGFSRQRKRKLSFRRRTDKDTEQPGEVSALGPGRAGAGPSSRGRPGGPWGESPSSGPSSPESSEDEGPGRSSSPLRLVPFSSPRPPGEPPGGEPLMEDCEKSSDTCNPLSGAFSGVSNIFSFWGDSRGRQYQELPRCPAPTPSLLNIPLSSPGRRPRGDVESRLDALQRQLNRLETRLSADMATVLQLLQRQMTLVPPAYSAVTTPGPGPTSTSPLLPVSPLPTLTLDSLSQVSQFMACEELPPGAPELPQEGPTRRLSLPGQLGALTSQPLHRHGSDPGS
How it was run: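 Concentration-response qHTS measuring drop in thallium-sensitive dye signal. U2OS cells carrying BacMam hERG; compound exposure ~10 min, then stimulation buffer and 2 min read at 1 sec intervals.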
% is set by controls: 0 for no effect and ±100 for the full control effect; potency is the fitted concentration of half-maximal effect.

Row | Compound | activity change, negative = inhibition | Potency
1 | C[N+](C)(C)CC(O)CC(=O)[O-] (stereo not given) | -9.38% (inactive) | 
2 | CC(=O)OCC(=O)[C@@]1(O)CC[C@H]2[C@@H]3CCC4=CC(=O)C=C[C@]4(C)[C@@]3(F)[C@@H](O)C[C@@]21C | 8.62% [at 20.6 µM] (inactive) | 
3 | NS(=O)(=O)c1cc(C2(O)NC(=O)c3ccccc32)ccc1Cl (stereo not given) | -24.1% [at 20.6 µM] (inactive) | 
4 | C/C=C1\[C@H]2C=C(C)C[C@]1(N)c1ccc(=O)[nH]c1C2 | -15.6% (inactive) | 
5 | CC[C@H](C)[C@H](N)C(=O)O | -3.41% (inactive) | 
6 | CN1CC(=O)NC1=N | 10.6% (inactive) | 
7 | O=C1c2ccccc2C(=O)C1c1ccc(Br)cc1 | 3.66% (inactive) | 
8 | C[N+]1(C)CCCC(OC(=O)C(O)(c2ccccc2)c2ccccc2)C1 (stereo not given) | -0.0631% [at 20.6 µM] (inactive) | 
9 | CC1(C)S[C@@H]2[C@H](NC(=O)C(C(=O)O)c3ccccc3)C(=O)N2[C@H]1C(=O)O (stereo not given in full) | -1.2% (inactive) | 
10 | NC(=O)N[C@@H](CCC(=O)O)C(=O)O | 1.15% (inactive) | 
11 | C[C@]1(Cn2ccnn2)[C@H](C(=O)O)N2C(=O)C[C@H]2S1(=O)=O | 4.22% (inactive) | 
12 | O=C(O)CNC(=O)c1ccccc1I | -58.1% (inactive) | 
13 | COc1ccc(-c2cc(=O)c3c(O)cc(O[C@@H]4O[C@H](CO[C@@H]5O[C@@H](C)[C@H](O)[C@@H](O)[C@H]5O)[C@@H](O)[C@H](O)[C@H]4O)cc3o2)cc1O | -14.7% (inactive) | 
14 | COC(=O)N/N=C/c1c[n+]([O-])c2ccccc2[n+]1[O-] | 2.23% (inactive) | 
15 | CN[C@@H]1[C@H](O)[C@H](NC)[C@H]2O[C@@]3(O)C(=O)C[C@@H](C)O[C@H]3O[C@@H]2[C@H]1O | -1.03% [at 20.6 µM] (inactive) | 
16 | CC1(C)S[C@@H]2[C@H](N=CN3CCCCCC3)C(=O)N2[C@H]1C(=O)O | -1.49% (inactive) | 
17 | CC1(c2ccccc2)OC(C(=O)O)=CC1=O (stereo not given) | 25.9% (inactive) | 
18 | CC(=O)N[C@@H](CC(C)C)C(=O)O | -3.2% (inactive) | 

Row | Compound | activity change, negative = inhibition | Potency
19 | Cc1cccc(Nc2ccccc2C(=O)O)c1C | -4.99% (inactive) | 
20 | O=c1[nH]c(=O)n([C@H]2C[C@H](O)[C@@H](CO)O2)cc1I | -1.35% [at 20.6 µM] (inactive) | 
21 | NC(=O)NC1NC(=O)NC1=O (stereo not given) | -29.5% [at 20.6 µM] (inactive) | 
22 | O=C(/C=C/c1ccc(O)c(O)c1)O[C@@H]1C[C@@](OC(=O)/C=C/c2ccc(O)c(O)c2)(C(=O)O)C[C@@H](O)[C@@H]1O | 8.94% (inactive) | 
23 | CCCNC(C)C(=O)Nc1c(C)csc1C(=O)OC (stereo not given) | 5.99% [at 20.6 µM] (inactive) | 
24 | O=C(NCC(O)CO)c1c(I)c(C(=O)NCC(O)CO)c(I)c(N(CCO)C(=O)CO)c1I (stereo not given) | 31.4% [at 20.6 µM] (inactive) | 
25 | CC[C@]12CCCN3CCc4c(n(c5ccccc45)[C@@](O)(C(=O)OC)C1)[C@@H]32 |  | 398 nM (active)
26 | CCOC(=O)OC(C)OC(=O)[C@@H]1N2C(=O)[C@@H](NC(=O)[C@H](N)c3ccccc3)[C@H]2SC1(C)C (stereo not given in full) | 12% [at 20.6 µM] (inactive) | 
27 | CN1C(=O)CC(c2ccccc2)C1=O (stereo not given) | 10.2% (inactive) | 
28 | COc1ccccc1OCC(O)CO (stereo not given) | -11.1% [at 20.6 µM] (inactive) | 
29 | NS(=O)(=O)c1cc(-c2nn[nH]n2)c(NCc2cccs2)cc1Cl | 0.262% (inactive) | 
30 | OCCN1C[C@H](O)[C@@H](O)[C@H](O)[C@H]1CO | -0.605% (inactive) | 
31 | O=C(O)C(S)C(S)C(=O)O (stereo not given) | 2.84% (inactive) | 
32 | CC(=O)[C@@]1(O)CC[C@H]2[C@@H]3C[C@H](C)C4=CC(=O)C=C[C@]4(C)[C@@]3(F)[C@@H](O)C[C@@]21C | -1.69% [at 20.6 µM] (inactive) | 
33 | CCCCCCCCCCCCCCCCC(C(=O)O)C(O)(CC(=O)O)C(=O)O (stereo not given) | -2.47% (inactive) | 
34 | COCC(=O)Nc1c(I)c(C(=O)NCC(O)CO)c(I)c(C(=O)N(C)CC(O)CO)c1I (stereo not given) | 1.56% [at 20.6 µM] (inactive) | 
35 | CCOC(=O)[C@H](CCc1ccccc1)N[C@@H](C)C(=O)N1Cc2cc(OC)c(OC)cc2C[C@H]1C(=O)O | 3.43% (inactive) | 
